# PubChem BioAssay AID651791 (National Center for Advancing Translational Sciences (NCATS), 2012)
# Records with an inconclusive call do not appear. The source made the active and inactive calls. The call rests on the fitted dose curve; in most records, active means well fitted inhibition curve with a large enough effect; inconclusive means small, poorly fitted or top-dose-only effect; inactive means no such curve, though single readings can be large or run the other way.
# Test: InCell qHTS Assay for Inhibitors of the mTORC1 Signaling Pathway in MEF (Tsc2-/-, p53-/-) Cells: Hit Validation;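 further: phospho-S6 Ser235/236 signal normalized to propidium iodide cell count per well; nearly all actives have a fitted effect of over 75% in size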
# Details: phospho-rpS6 immunofluorescence, 24 h; activity change, negative = inhibition: at 38.3 µM (top of the series)
# Potency means the concentration at half of the fitted maximal effect.
Structure (SMILES),"activity change, negative = inhibition [%]",Potency
CCCCOC(=O)c1ccc(NC(=O)c2ccc3c(c2)CCN3S(=O)(=O)c2ccccc2)cc1,-100,
O=C(NCc1ccc(Cl)cc1)C(=O)NCC(c1cccs1)S(=O)(=O)c1ccc(Cl)cc1 (configuration not stated),-100,
COc1ccc(Cl)cc1S(=O)(=O)NCc1ccc2c(c1)CCN2C(=O)c1cccc(C)c1,-8.71,
CCN(Cc1nc(-c2ccc(OC)cc2)oc1C)S(=O)(=O)c1ccc(Cl)cc1,-100,
Cc1oc2c(cc(NS(=O)(=O)c3ccc(C(C)C)cc3)c3ccccc32)c1C(=O)OCc1ccccc1,-1.72,
CCCn1c2ccc(C)cc2c2nnc(SCCN3CCCCC3)nc21,-100,
COc1ccc(-c2n[nH]c3c2C(c2ccc(O)cc2)N(c2ccc(Br)cc2)C3=O)cc1 (configuration not stated),-100,
Cc1cccc(-n2ncc3c(Nc4c(C)cc(C)cc4C)ncnc32)c1,-100,
COc1ccc(OCC(O)Cn2c(=N)n(CCN3CCCCC3)c3ccccc32)cc1 (configuration not stated),-100,
CN(Cc1ccccc1)C(=O)CSc1c2c(nc3ccc(Cl)cc13)CCCC2,-100,
COC(=O)c1ccccc1NC(=O)Cn1c(=O)n(-c2ccc(C)cc2)c(=O)c2ccccc21,-18.6,
CCSc1oc(-c2ccc(F)cc2)nc1S(=O)(=O)c1ccc(C)cc1,-100,
COc1cccc(-c2nc(S(=O)(=O)c3ccc(Cl)cc3)c(NCc3ccccc3)o2)c1,-100,
CCS(=O)(=O)c1ncc(Cl)c(C(=O)N(Cc2ccccc2)c2ccc(OC)cc2)n1,,2.93 µM (active)
CCOc1ccc(S(=O)(=O)N(C(C)=O)c2ccc3oc(C)c(C(=O)OC)c3c2)cc1,-100,
O=C(CCn1cnc2onc(-c3ccc(F)cc3)c2c1=O)Nc1ccc(F)c(Cl)c1,-100,
Cc1ccc(C)c(NC(=O)Nc2cc3c(cc2N2CCCCC2)n(C)c(=O)n3C)c1,-100,
FC(F)(F)c1cccc(Nc2nc3nonc3nc2Nc2ccc(Cl)cc2)c1,-100,
COc1ccc(CC(=O)Nc2sc3c(c2C(=O)Nc2cccc(C)c2)CCCCC3)cc1,-17.5,

Structure (SMILES),"activity change, negative = inhibition [%]",Potency
COc1ccc(Cn2c(C(=O)O)c(CNCc3ccc(SC)cc3)c3ccc(OC)cc32)cc1,-100,
COc1ccc(-c2noc(CSc3nc(N)cc(=O)[nH]3)n2)cc1,-100,
CC(C)Oc1ccc(CNC(=O)c2ccc3nc(SCc4ccc(F)cc4)n(C)c3c2)cc1,-100,
CN1CCN(C2(CNC(=O)COc3ccc(C(C)(C)C)cc3)CCCCC2)CC1,-100,
CCc1ccc(NC(=O)C2CCCN(S(=O)(=O)c3c(C)noc3/C=C/N(C)C)C2)cc1 (configuration not stated),,14.7 µM (active)
Cc1cccc(Nc2nnc(-c3ccc(C)c(S(=O)(=O)N4CCN(C)CC4)c3)c3ccccc23)c1,-100,
COc1ccc(Cn2c(C(=O)O)c(CNCc3ccccc3F)c3ccc(OC)cc32)cc1,-100,
COc1ccc2c(CNCCc3cccs3)c(C(=O)O)n(Cc3ccc(F)cc3Cl)c2c1,-100,
CC(C)CCNc1nc(Nc2ccccc2)c2cnn(C)c2n1,-100,
Cc1ccc2occ(CC(=O)Nc3ccc(Cl)c(C(F)(F)F)c3)c2c1,-100,
CCOC(=O)N1CCN(Cc2nc3cc(NC(=O)c4ccccc4OC)ccc3n2C(C)C)CC1,-100,
Cc1cccc(NC(=O)c2c(NC(=O)C(F)(F)F)sc3c2CCCCC3)c1,-100,
CCOC(=O)C1=C(CN2CCN(c3cc(C)ccc3C)CC2)NC(=O)NC1c1ccc(Cl)cc1 (configuration not stated),-100,
Cc1ccc2sc(N(CCCN(C)C)C(=O)c3ccco3)nc2c1C,-25.4,
Cc1ccc(CN(Cc2cccn2-c2nnc(N3CCCC3=O)s2)C(=O)Nc2ccccc2C(F)(F)F)cc1,-100,
Cc1cccc(OCc2ccc(-c3nc(C#N)c(NCCN(C)C)o3)o2)c1,-100,
CC(C)CCNC(=O)C(=O)Nc1c2c(nn1-c1ccc(Cl)cc1)CSC2,,18.5 µM (active)
COc1ccc(C(=O)c2sc(Nc3ccccc3)nc2N)cc1,-100,
